Screens deposited in PubChem BioAssay by several laboratories.
Most compounds without a hit are left out; they make up all but 4.7% or so of the library.
FBA Mtb inh: inhibitors of M. tuberculosis fructose-bisphosphate aldolase; purified M. tuberculosis FBA, fluorescence read-out; inhibition, % at 1 µM; 2.3% of 360,000 active; AID 588726; in the data active = inhibition above about 27%;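 also: 0% = vehicle and 100% = reference inhibitor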
CCHF vOTU inh: CCHFV vOTU protease inhibition; Pep-AMC fluorescence; inhibition, % at 11.5 µM; 0.55% of 370,000 active; AID 651958; also: 0% = vehicle wells with enzyme and 100% = no enzyme wells
VHR inh abs: inhibitors of human VHR1 phosphatase (DUSP3). 0.52% of 290,000 active. AID 1654. P51452. recombinant VHR phosphatase, pNPP absorbance. inhibition, % at 13.3 µM; in the data active = inhibition above about 50%
GDH-TPI counter: counter-screen for M. tuberculosis FBA inhibitors: GDH-TPI coupled enzymes; GDH-TPI coupled enzyme counterscreen, NADH absorbance; inhibition, % at 4.8 µM; 1.2% of 360,000 active; AID 588335;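 also: 0% = DMSO wells and 100% = wells lacking the enzyme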
RecA splice inh: Mtb RecA intein splicing inhibition | 0.75% of 290,000 active | cell-free RecA intein splicing, fluorescence | P9WHJ3 | inhibition, % (test concentration not listed); in the data active = inhibition above about 30%;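 also: 0% = vehicle wells and 100% = reference inhibitor control wells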
Target sequence (P9WHJ3 whole entry, looked up, canonical isoform): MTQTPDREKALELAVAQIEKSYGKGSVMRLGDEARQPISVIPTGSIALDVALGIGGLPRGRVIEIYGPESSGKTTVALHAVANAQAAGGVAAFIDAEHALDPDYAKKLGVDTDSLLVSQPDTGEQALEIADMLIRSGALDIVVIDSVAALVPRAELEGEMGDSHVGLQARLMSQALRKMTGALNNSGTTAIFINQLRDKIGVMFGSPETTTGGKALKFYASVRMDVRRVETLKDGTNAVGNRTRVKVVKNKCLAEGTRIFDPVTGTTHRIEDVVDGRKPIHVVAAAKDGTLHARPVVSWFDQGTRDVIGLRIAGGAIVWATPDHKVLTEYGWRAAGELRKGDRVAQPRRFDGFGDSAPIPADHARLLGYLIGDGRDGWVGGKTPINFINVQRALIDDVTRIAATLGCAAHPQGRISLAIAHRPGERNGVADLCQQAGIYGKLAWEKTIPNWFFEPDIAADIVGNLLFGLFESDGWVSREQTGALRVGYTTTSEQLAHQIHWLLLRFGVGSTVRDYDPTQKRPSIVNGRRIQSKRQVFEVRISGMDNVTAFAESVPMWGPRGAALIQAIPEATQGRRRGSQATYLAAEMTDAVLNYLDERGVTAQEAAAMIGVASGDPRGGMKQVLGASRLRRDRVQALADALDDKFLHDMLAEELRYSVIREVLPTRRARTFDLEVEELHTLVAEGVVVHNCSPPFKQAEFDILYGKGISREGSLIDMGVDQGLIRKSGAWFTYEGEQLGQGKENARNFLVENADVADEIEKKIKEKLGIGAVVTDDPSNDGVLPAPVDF
SARS 3CLpro inh-1: SARS-CoV 3CLpro protease inhibition | recombinant SARS-CoV 3CLpro, quenched FRET peptide cleavage | inhibition, % at 6 µM | 0.14% of 290,000 active; in the data active = inhibition above about 12%
SARS 3CLpro inh-2: confirmation of SARS coronavirus 3C-like protease inhibitors | 36% of 380 active | inhibition, % at 6 µM | shares compounds with SARS 3CLpro inh-1 | AID 1879 | QFRET protease activity assay, 3CLpro; in the data active = inhibition above about 13%
The depositor's hits bear a star; nt = no result shown; + = active, no number. Rule as the data show it, unless noted: active = inhibition above about 30%; inactive = the rest.

SMILES | FBA Mtb inh | CCHF vOTU inh | VHR inh abs | GDH-TPI counter | RecA splice inh | SARS 3CLpro inh-1 | SARS 3CLpro inh-2
O=C(CCl)N=c1sccn1Cc1ccc(Cl)cc1Cl | -1 | -5 | 20 | -4 | 44* | 33* | 63*
C[C@@]12C(=O)N(c3cccc(F)c3)C(=O)N1[C@H](c1ccc(F)cc1)[C@@H]1C(=O)N(C3CCCCC3)C(=O)[C@@H]12 | -4 | nt | 1 | -2 | -5 | 14* | 6
COCCNC(=O)C1(C)CCCN(Cc2noc(-c3ccccc3OC)n2)C1 (stereo unspecified) | 2 | -15 | nt | 12 | nt | nt | nt
CCC(C(=O)NCc1ccco1)N(C(=O)CNS(=O)(=O)c1ccccc1)c1ccc(F)cc1 (stereo unspecified) | 0 | 12 | 2 | -3 | 0 | 3 | nt
COc1ccc(S(=O)(=O)c2c(O)c3ccc(C(=O)Nc4cccc(F)c4)cc3[nH]c2=O)cc1 | 1 | 25 | -7 | 16 | -3 | 13* | 5
O=C(Nc1ccc(N2CCOCC2)cc1)c1cccc(-n2cnnc2)c1 | -2 | 3 | 53* | -1 | 2 | -1 | nt
CSc1cccc(CNC(=O)C2CCC(=O)N(CCc3ccccc3)C2)c1 (stereo unspecified) | -4 | -10 | nt | -4 | nt | nt | nt
OC[C@@H]1CN(Cc2ccc3c(c2)OCO3)C[C@H](n2cnc3c(N4CCCC4)ncnc32)O1 | 4 | 16 | nt | 11 | nt | nt | nt
Cc1snc(S(=O)(=O)/C(C#N)=N/Nc2cccc(C(F)(F)F)c2)c1C#N | -8 | nt | 31 | 20 | -32 | 15* | 2
O=C(CCl)N=c1sccn1Cc1ccccc1Cl | -1 | -11 | 17 | 10 | 19 | 41* | 58*
CCOc1ccc(N(CC(=O)Nc2ccc(CC)cc2)S(=O)(=O)c2c(C)[nH]c(=O)[nH]c2=O)cc1 | -1 | -7 | -9 | -3 | 5 | 14* | -2
Cc1ccc(C2NC(=O)c3c(sc(C)c3C)N2)c(O)c1 (stereo unspecified) | 10 | 7 | 51* | 21 | -7 | -2 | nt
Cc1ccc(C)c(N2CCN(C(=O)c3ccc4nsnc4c3)CC2)c1 | -2 | -2 | -15 | -7 | 1 | -3 | nt
O=C(Cn1nnc2ccccc21)N/N=C\c1cccs1 | 2 | 7 | 7 | 4 | 0 | 14* | 16*
CC(C)(C)c1ccc(NC(=O)CSc2n[nH]c(=O)n2-c2cccnc2)cc1 | 1 | -4 | -4 | -4 | -2 | 12* | -3
CCc1cc(=O)oc2cc(OC(=O)c3ccco3)ccc12 | + | -404 | 6 | 3 | 26 | 68* | 71*
COc1ccc(S(=O)(=O)N2CCOC2CNC(=O)C(=O)NCCN(C)C)cc1 (stereo unspecified) | 1 | -9 | -3 | 4 | 0 | 13* | -3
Cc1cc(N2CCOCC2)nc2ccc(NC(=S)NCCC(C)C)cc12 | 28* | -10 | 0 | -1 | -2 | 0 | nt
O=C(CNS(=O)(=O)c1ccc(Br)s1)NCCc1ccc(Cl)cc1 | 0 | 14 | 20 | -4 | 0 | -1 | nt
Cc1ccc(-n2nc3c(=O)n(CC(=O)NCCc4ccccc4C)nc(C)c3c2C)cc1 | -1 | 0 | -14 | 0 | 2 | -3 | nt
Cc1cc(F)ccc1-c1cc(C(=O)NCc2cc(C(F)(F)F)cc(C(F)(F)F)c2)[nH]n1 | -4 | 0 | nt | 4 | nt | nt | nt
Cc1cccc(C(=O)OCC(=O)Nc2ccc3c(c2)OCCO3)c1O | 1 | 5 | nt | -4 | nt | nt | nt
COc1ccccc1/C=C1\SC(=S)N(CCC(=O)NNC(=O)c2ccccc2OC)C1=O | 0 | -4 | 21 | 2 | 0 | 14* | 0
O=C1OCCN1C(=O)[C@H]1[C@H](c2ccccc2)C(c2ccc(F)cc2)=NN1c1ccc(Br)cc1 | 35* | 7 | nt | 24 | nt | nt | nt
COCCn1nnnc1CN(CCc1ccc(OC)c(OC)c1)Cc1cc2ccc(C)cc2[nH]c1=O | 17 | 2 | 52* | 17 | -5 | -14 | nt
Cc1ccccc1C(=O)Nc1cccc(C(=O)N/N=C/c2ccc3c(c2)OCO3)c1 | -3 | 22 | 32 | 32* | nt | 2 | nt
CCOC(=O)c1c(C)n(S(=O)(=O)c2ccc(C)cc2)c2ccc(O)c(C(=O)O)c12 | -2 | 12 | 32 | -6 | nt | 13* | 1
CC1=C(C(=O)N2CCCCCC2)CC(CC(=O)NCCCN(C)C)C(=O)N1Cc1ccc(F)cc1 (stereo unspecified) | nt | -5 | nt | nt | nt | nt | nt
COc1ccc2nc(SC(C)C(=O)NCC(=O)Nc3ccc(F)c(F)c3F)[nH]c2c1 (stereo unspecified) | -6 | -11 | nt | 9 | nt | nt | nt
Oc1ccccc1Nc1nc(NCc2ccco2)c2ccccc2n1 | 4 | 1 | 8 | 14 | 22 | -1 | nt
